In PubChem BioAssay (Tox21):
Results filed as inconclusive are left out. Entries that show only a call come without a potency. A number with no mark means an inactive call. Activity calls are given as the source filed them. Calls follow the shape of the dose curve; as a rule, active = well fitted cell-killing curve with a large enough effect in the repeat runs; inconclusive = weak or mixed curves, or effect the other way; inactive = flat fitted curve, though single readings scatter.

Experiment: qHTS assay to identify small molecule antagonists of the androgen receptor (AR) signaling pathway using the MDA cell line in the presence of 0.5 nM R1881 - cell viability counter screen (AID 1259242); also: nearly all actives have a fitted effect of over 45% in size
Settings: MDA-kb2 viability, CellTiter-Fluor protease fluorescence, 16 h; series mostly up to 92.4 µM
Description: U.S. Tox21 Program National Center for Advancing Translational Sciences [NCATS] NIH Chemical Genomics Center [NCGC] U.S. Environmental Protection Agency [EPA] National Institutes of Environmental Health Sciences [NIEHS] National Toxicology Program [NTP] U.S. Food and Drug Administration [FDA] Tox21 Assay Overview: Androgen receptor (AR) is an important member of the nuclear receptor family. Its signaling plays a critical role in AR-dependent prostate cancer and other androgen related diseases. Considerable attention has been given in the past decades to develop methods to study and screen for the environmental chemicals that have the potential to interfere with metabolic homeostasis, reproduction, developmental and behavioral functions. Therefore AR binding assay for screening androgen antagonists can be used to identify potential endocrine disruptors. MDA-kb2 cells (from ATCC, deposited by Wilson et al.) were used to screen for AR inhibitors against Tox21 compound libraries. These cells are human breast carcinoma cells that were stably transfected with a luciferase reporter gene under control of the MMTV promoter that contains response elements for both androgen receptor (AR) and glucocorticoid receptor (GR). The current screening for identification of AR inhibitors against Tox21 libraries used lower concentration of (0.5 nM) R1881 as a stimulator. The cytotoxicity of the Tox21 compound libraries against MDA-kb2 cell line was tested by measuring live-cell protease activity using CellTiter-Fluor assay in the same wells.
Tox21 Assay Protocol Summary: MDA-kb2 cells (cells cultured without CO2) were dispensed at 3,000 cells/well in 4 uL of culture medium into white wall/solid-bottom 1536-well plates (Corning Life Sciences, Corning, NY) using a Multidrop Combi (ThermoFisher Scientific, Waltham, MA) dispenser. After the assay plates were incubated at a 37C and 0% CO2 for 5 hr, 23 nL of compounds dissolved in DMSO, positive controls or DMSO only was transferred to the assay plate by a Pintool station (Kalypsys, San Diego, CA). The transfer of compounds was followed by the addition of 1 uL of 0.5 nM (final concentration) agonist (R1881)/culture medium using a Flying Reagent Dispenser (FRD, Aurora Discovery, San Diego, CA). The plates were incubated at 37C and 0% CO2 for 16 hr. For cytotoxicity assay, 1 uL of CellTiter-Fluor reagent (Promega Corporation, Madison, WI) was added to each well using the FRD and after 30 min incubation at 37C and 0% CO2, The fluorescence intensity was measured using ViewLux plate reader (PerkinElmer, Shelton, CT).
Potency is read from the fitted curve at half-maximal effect.

Row | Structure (SMILES) | Potency | viability change, negative = cytotoxic
1 | CC1CCCNC1 (stereo not given) | inactive | 
2 | O=c1cccc[nH]1 | inactive | 
3 | c1ccc2c(c1)CCC2 | inactive | 
4 | CCOC(OCC)C(=O)c1ccccc1 | inactive | 
5 | CC(CN(C)C)CN1c2ccccc2CCc2ccccc21 (stereo not given) | inactive | 
6 | Clc1cc(Cl)c(-c2c(Cl)c(Cl)cc(Cl)c2Cl)cc1Cl | inactive | 
7 | CCCCCCCCCCCCCCNCCO | inactive | 
8 | CC(NCCC(c1ccccc1)c1ccccc1)c1ccccc1 (stereo not given) | 21.1 µM (active) | 
9 | CCN=C1C=CC(=C(c2ccc(N(CC)CC)cc2)c2ccc(N(CC)CC)cc2)c2ccccc21 | 2.71 µM (active) | 
10 | COC(=O)NCCC[Si](OC)(OC)OC | inactive | 
11 | CC(C)(c1cc(Br)c(O)c(Br)c1)c1cc(Br)c(O)c(Br)c1 | inactive | 
12 | C=CC(=O)OCCN(CC)CC | inactive | 
13 | CC1(C)COCN1 | inactive | 
14 | CCCCCCC(C)Nc1ccc(Nc2ccccc2)cc1 (stereo not given) | inactive | 
15 | O=C(O)Cc1ccc(OCCNC[C@H](O)c2ccccc2)cc1 | inactive | 
16 | O=C1NCN(c2ccccc2)C12CCN(CCCC(c1ccc(F)cc1)c1ccc(F)cc1)CC2 | 29.8 µM (active) | 
17 | Cc1ccc2ccc3cccc4ccc1c2c34 | inactive | 
18 | CSc1c(Cl)c(Cl)c(Cl)c(Cl)c1Cl | inactive | 
19 | Clc1ccc(C(Cn2ccnc2)OCc2c(Cl)cccc2Cl)c(Cl)c1 (stereo not given) | inactive | 
20 | CCCC(O)C(O)CO (stereo not given) | inactive | 

Row | Structure (SMILES) | Potency | viability change, negative = cytotoxic
21 | CCc1cccc(CC)c1NC(=O)C(=O)O | inactive | 
22 | C=C(C)CCCC | inactive | 
23 | O=S(O)O |  | 4.5% [at 19 µM]
24 | OCCC(O)CO (stereo not given) | inactive | 
25 | Cc1cnccn1 | inactive | 
26 | C/C=C/CO | inactive | 
27 | CCOC(=O)CC(C)O (stereo not given) | inactive | 
28 | ClC/C=C\CCl | inactive | 
29 | CCCCC(CC)COC(=O)c1ccc(O)cc1 (stereo not given) | inactive | 
30 | O=S(=O)(O)CCCN1CCOCC1 | inactive | 
31 | CCCCCCCCCCCCCc1ccccc1 | inactive | 
32 | N[C@@H](CSSC[C@H](N)C(=O)O)C(=O)O |  | -1.71% [at 0.349 µM]
33 | CCc1cccc(C)c1 | inactive | 
34 | CCCC(CC)CCCCCCCN (stereo not given) | inactive | 
35 | CC(COC(=O)c1ccccc1)OC(=O)c1ccccc1 (stereo not given) | inactive | 
36 | C=C[C@](C)(O)CC[C@@H]1[C@@]2(C)CCCC(C)(C)[C@@H]2CC[C@@]1(C)O | inactive | 
37 | O=C1C=CC(=O)N1c1ccccc1 | 61.1 µM (active) | 
38 | C=C(C)C(=O)OCCC[Si](Cl)(Cl)Cl | inactive | 
39 | C/C=C/C=N/NC(=O)c1ccncc1 | inactive | 
40 | c1cc2c3c(c1)ccc1cccc(c13)C2 | inactive | 
